# Measured values as given in PubChem BioAssay (Tox21).
# Values joined by “and” are separate entries in the source; they are usually repeats but may differ in a detail not shown here. Equal values may be shown once. Inconclusive results are not listed. Active and inactive are the calls of the source. The call rests on the fitted dose curve; in most records, active means well fitted curve in the direction sought with a large enough effect in the repeat runs; inconclusive means weak or mixed curves; inactive means no such curve, though single readings can be large; an effect the other way counts as inactive or inconclusive.
# Assay: qHTS RealTime-Glo MT Cell Viability Assay in HEK293 cells - 32 hour (AID 1224868); on activity change, negative = cytotoxic: top concentration of the series differs between compounds
# Details: RealTime-Glo luminescence; series mostly up to 76.8 µM; activity change, negative = cytotoxic: at the top concentration
# Method in brief: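 HEK293 cells seeded with NanoLuc/prosubstrate reagent, rested 5 h at 37 C, then dosed and kept at 37 C up to 40 h. Nonlytic real-time luminescence from viable cells read at 0, 8, 16, 24, 32 and 40 h.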
# Further: nearly all actives have a fitted effect of over 50% in size.
# On the % scale 0 is the no-effect control and ±100 the full control effect; potency means the concentration at half of the fitted maximal effect.
Compound,"activity change, negative = cytotoxic",Potency
C/C(=C(\CCOP(=O)(O)O)SC(=O)c1ccccc1)N(C=O)Cc1cnc(C)nc1N,2.89% [at 6.97 µM] (inactive),–
CC1=CC=C(C(C)C)CC1,1.24% (inactive),–
CCC(C)O (stereo not given),9.78% (inactive),–
C=C1C(=C/C=C2\CCC[C@]3(C)[C@@H]([C@H](C)/C=C/[C@@H](O)C4CC4)CC[C@@H]23)C[C@@H](O)C[C@@H]1O,–,16.9 µM (active)
COC(=O)c1ccc(I)cc1S(=O)(=O)NC(=O)Nc1nc(C)nc(OC)n1,-0.11% (inactive),–
CC(=O)NO,2.79% [at 35.3 µM] (inactive),–
CCCC(=O)Nc1ccc(O)c(C(C)=O)c1,-0.843% [at 35.3 µM] (inactive),–
CCCCC(=O)OCC(=O)[C@H]1[C@H](C)C[C@H]2[C@@H]3C[C@H](F)C4=CC(=O)C=C[C@]4(C)[C@@]3(F)[C@@H](O)C[C@@]21C,-15.6% [at 35.3 µM] (inactive),–
CCN(CC)c1ccc(C(=C2C=CC(=[N+](CC)CC)C=C2)c2cc(S(=O)(=O)O)ccc2S(=O)(=O)[O-])cc1,-1.01% [at 35.3 µM] (inactive),–
O=[N+]([O-])c1cccc(S(=O)(=O)O)c1,–,22.2 µM (active)
Brc1c2ccccc2c(Br)c2ccccc12,4.29% [at 6.97 µM] (inactive),–
CC1(c2ccccc2)OC(C(=O)O)=CC1=O (stereo not given),2.6% [at 35.3 µM] (inactive),–
CN(C)c1ccc(/C=C/c2ccc([N+](=O)[O-])cc2)cc1,-5.7% [at 6.97 µM] (inactive),–
Cc1cccc(Nc2ccccc2)c1,-12.6% (inactive),–
CCCn1cnc2c1c(=O)n(CCCCC(C)=O)c(=O)n2C,-1.78% [at 35.3 µM] (inactive),–
CCCCCCc1ccc(-c2ccc(C#N)cc2)cc1,-11.6% (inactive),–

Compound,"activity change, negative = cytotoxic",Potency
CN(C)CCN(Cc1ccccc1)c1ccccn1,-26.2% [at 35.3 µM] (inactive),–
C#Cc1cccc(Nc2ncnc3cc(OCCOC)c(OCCOC)cc23)c1,-22.7% [at 35.3 µM] (inactive),–
C[C@H]1C[C@H]2[C@@H]3CCC4=CC(=O)C=C[C@]4(C)[C@@]3(Cl)[C@@H](O)C[C@]2(C)[C@@]1(O)C(=O)CO,-24.1% [at 35.3 µM] (inactive),–
NCCCN1CCOCC1,-11.8% (inactive),–
C#CCN(C)CCCOc1ccc(Cl)cc1Cl,-25.2% [at 35.3 µM] (inactive),–
COc1cc(C(=O)OCCCN2CCCN(CCCOC(=O)c3cc(OC)c(OC)c(OC)c3)CC2)cc(OC)c1OC,–,9.52 µM (active)
COc1cc(Cl)ccc1Oc1ccc(Cl)cc1Cl,-25.5% (inactive),–
C=CC(=O)OCCOCCOCCOCCOC(=O)C=C,–,34.8 µM (active) and 24.3 µM (active)
OC(CN1CCC(Cc2ccc(F)cc2)CC1)c1ccc(Cl)cc1 (stereo not given),–,10.7 µM (active)
Nc1ncn([C@H]2C[C@H](O)[C@@H](CO)O2)c(=O)n1,-1.43% [at 35.3 µM] (inactive),–
CCCCC(CC)COC(=O)CCCCCCCCC(=O)OCC(CC)CCCC (stereo not given),2.21% (inactive),–
CCN(CC)c1ccc2c(-c3ccccc3C(=O)O)c3ccc(=[N+](CC)CC)cc-3oc2c1,–,21.9 µM (active)
Cc1nn(C)c(Oc2ccccc2)c1/C=N/OCc1ccc(C(=O)OC(C)(C)C)cc1,–,0.0044 µM (active)
CCCCCCOC(=O)NC(=N)c1ccc(NCc2nc3cc(C(=O)N(CCC(=O)OCC)c4ccccn4)ccc3n2C)cc1,–,10.7 µM (active)
CCc1cc(C2=C(C(=O)O)N(c3ccccc3C(F)(F)F)S(=O)(=O)c3ccccc32)cc2c1OCO2,-23.5% (inactive),–

# Assay: A CellTox Green Cytotoxicity Assay to monitor cytotoxicity in HEK293 cells - 0 hour (AID 1224869)
# Details: CellTox Green fluorescence; series mostly up to 76.8 µM; cytotoxicity: at the top concentration
# Method in brief: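 Read-out: fluorescence of a cell-impermeant cyanine dye staining DNA of dead cells, proportional to cytotoxicity. HEK293, 600 cells/well with reagent, compound (23 nL DMSO) added after 5 h; reads at 0, 8, 16, 24, 32, 40 h.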
Compound,cytotoxicity,Potency
C/C(=C(\CCOP(=O)(O)O)SC(=O)c1ccccc1)N(C=O)Cc1cnc(C)nc1N,0.458% [at 6.97 µM] (inactive),–
CC1=CC=C(C(C)C)CC1,-1.84% (inactive),–
CCC(C)O (stereo not given),-6.77% (inactive),–
C=C1C(=C/C=C2\CCC[C@]3(C)[C@@H]([C@H](C)/C=C/[C@@H](O)C4CC4)CC[C@@H]23)C[C@@H](O)C[C@@H]1O,0.68% [at 35.3 µM] (inactive),–
COC(=O)c1ccc(I)cc1S(=O)(=O)NC(=O)Nc1nc(C)nc(OC)n1,0.393% (inactive),–
Brc1c2ccccc2cc2ccccc12,0.946% (inactive),–
O[C@@H](COc1cccc2ncccc12)CN1CCN(C2c3ccccc3[C@@H]3[C@H](c4ccccc42)C3(F)F)CC1 (stereo not given in full),0.909% [at 35.3 µM] (inactive),–
CC(=O)NO,6.3% [at 35.3 µM] (inactive),–
CCCC(=O)Nc1ccc(O)c(C(C)=O)c1,-2.13% [at 35.3 µM] (inactive),–
CCCCC(=O)OCC(=O)[C@H]1[C@H](C)C[C@H]2[C@@H]3C[C@H](F)C4=CC(=O)C=C[C@]4(C)[C@@]3(F)[C@@H](O)C[C@@]21C,1.8% [at 35.3 µM] (inactive),–
CCN(CC)c1ccc(C(=C2C=CC(=[N+](CC)CC)C=C2)c2cc(S(=O)(=O)O)ccc2S(=O)(=O)[O-])cc1,5.6% [at 35.3 µM] (inactive),–
O=[N+]([O-])c1cccc(S(=O)(=O)O)c1,-0.862% (inactive),–
Brc1c2ccccc2c(Br)c2ccccc12,0.676% [at 6.97 µM] (inactive),–
CC1(c2ccccc2)OC(C(=O)O)=CC1=O (stereo not given),3.7% [at 35.3 µM] (inactive),–
Cc1cccc(Nc2ccccc2)c1,0.51% (inactive),–
CCCn1cnc2c1c(=O)n(CCCCC(C)=O)c(=O)n2C,-0.74% [at 35.3 µM] (inactive),–
CCCCCCc1ccc(-c2ccc(C#N)cc2)cc1,3.14% (inactive),–

Compound,cytotoxicity,Potency
CN(C)CCN(Cc1ccccc1)c1ccccn1,1.09% [at 35.3 µM] (inactive),–
C#Cc1cccc(Nc2ncnc3cc(OCCOC)c(OCCOC)cc23)c1,2.95% [at 35.3 µM] (inactive),–
C[C@H]1C[C@H]2[C@@H]3CCC4=CC(=O)C=C[C@]4(C)[C@@]3(Cl)[C@@H](O)C[C@]2(C)[C@@]1(O)C(=O)CO,-0.468% [at 35.3 µM] (inactive),–
NCCCN1CCOCC1,1.78% (inactive),–
C#CCN(C)CCCOc1ccc(Cl)cc1Cl,-4.56% [at 35.3 µM] (inactive),–
COc1cc(C(=O)OCCCN2CCCN(CCCOC(=O)c3cc(OC)c(OC)c(OC)c3)CC2)cc(OC)c1OC,9.26% [at 35.3 µM] (inactive),–
CCCCCCCCCCCCN1CCCCCC1=O,-5.22% (inactive),–
COc1cc(Cl)ccc1Oc1ccc(Cl)cc1Cl,-3.49% (inactive),–
C=CC(=O)OCCOCCOCCOCCOC(=O)C=C,–,inactive
OC(CN1CCC(Cc2ccc(F)cc2)CC1)c1ccc(Cl)cc1 (stereo not given),-2.69% [at 35.3 µM] (inactive),–
Nc1ncn([C@H]2C[C@H](O)[C@@H](CO)O2)c(=O)n1,-0.21% [at 35.3 µM] (inactive),–
CCCCC(CC)COC(=O)CCCCCCCCC(=O)OCC(CC)CCCC (stereo not given),-5.11% (inactive),–
CCN(CC)c1ccc2c(-c3ccccc3C(=O)O)c3ccc(=[N+](CC)CC)cc-3oc2c1,–,21.9 µM (active)
S=C([S-])NCCNC(=S)[S-].[Mn+2],2.9% (inactive),–
Cc1nn(C)c(Oc2ccccc2)c1/C=N/OCc1ccc(C(=O)OC(C)(C)C)cc1,-1.93% (inactive),–
CCCCCCOC(=O)NC(=N)c1ccc(NCc2nc3cc(C(=O)N(CCC(=O)OCC)c4ccccn4)ccc3n2C)cc1,2.71% [at 35.3 µM] (inactive),–
CCc1cc(C2=C(C(=O)O)N(c3ccccc3C(F)(F)F)S(=O)(=O)c3ccccc32)cc2c1OCO2,5.82% (inactive),–
